The panel holds about 79,000 compounds, 15% with a hit somewhere; the sample as a whole holds those more often. Active and inactive are the calls of the source. Rule as the data show it: active = growth inhibition above about 70%; inactive = the rest. Where a SMILES comes first, the peptide text is derived from it. [ ]: non-standard residue; d: D form. ξ: configuration not given here. ξD = NC(CC(=O)O)C(=O)O
Test: NCI Yeast Anticancer Drug Screen. Data for the sgs1 mgt1 strain (AID 161);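 also: 0% = growth of cultures given vehicle only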
Details: S. cerevisiae sgs1 mgt1 strain, at 5.0 µM (retest, dose inferred, filed as 0.5), active compounds read high
Outline: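 Read-out: growth inhibition vs vehicle controls. Cells: mutant yeast strain deficient in DNA damage repair.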

SMILES	growth inhibition
CCCCC(C=O)(C=C=C(C)C)CC (configuration not stated)	0% (inactive)
CN(C)c1ccc(/C=C/c2cc[n+](C)c(/C=C/c3ccc(N(C)C)cc3)c2)cc1	98% (active)
COc1cc([C@@H]2c3cc4c(cc3[C@H](OC3OC5COC(c6ccccc6)OC5C(O)C3O)[C@H]3COC(=O)[C@H]23)OCO4)cc(OC)c1OC (some centres not stated)	18% (inactive)
OC(c1cc(-c2ccc(Cl)cc2)nc2c(Cl)cccc12)C1CCCCN1 (configuration not stated)	93% (active)
CSc1nc(C)c(C(=O)CCN2CCN(c3ccccn3)CC2)s1	-23% (inactive)
Cc1cc(C(=O)c2ccc(Cl)cc2)ccc1O	0% (inactive)
O=C(c1ccccc1)C(Br)C(Br)c1ccccc1 (configuration not stated)	38% (inactive)
CCCCCCN(CCCCCC)CCCNc1nccc2ccccc12	2% (inactive)
CCCCCCCCCCCC[S+](C)CC(=O)[O-] (configuration not stated)	-2% (inactive)
COC(=O)C(=[N+]=[N-])C(=O)c1ccc([N+](=O)[O-])o1	18% (inactive)
Cc1c(O)ccc(SC#N)c1C	7% (inactive)
Oc1c(Cl)cc(Cl)cc1C(c1cc(Cl)cc(Cl)c1O)C(Cl)(Cl)Cl	-4% (inactive)
CCCCCCCCCCCCNCCCc1ccccc1	100% (active)
Nc1ccc(C(=O)/C=C/c2ccccc2)cc1	11% (inactive)
NCC(=O)NC(CC(=O)O)C(=O)O (configuration not stated) (H-Gly-[ξD]-OH)	-10% (inactive)
CN(C)c1ccc(C(=C2C=CC(=[N+](C)C)C=C2)c2ccc(N(C)C)cc2)cc1	99% (active)
O=C1c2ccccc2Cc2cccc(Cl)c21	4% (inactive)
O=C/C=C/c1ccc([N+](=O)[O-])cc1	18% (inactive)
O=C1c2ccccc2C(=O)c2c(O)c(Cl)cc(O)c21	7% (inactive)
CN1CSC(=S)N(Cc2ccccc2)C1	15% (inactive)
CC(O)C(O)C(O)C(O)C(O)C(=O)NNc1ccccc1 (configuration not stated)	7% (inactive)
Cn1c(COC(=O)NC2CCCCC2)c(COC(=O)NC2CCCCC2)c2ccc3cc(Cl)c(Cl)cc3c21	-3% (inactive)
NC(=S)N/N=C\c1nccc2c(N)cccc12	9% (inactive)
Oc1cc(Cl)ccc1Cc1ccc(Cl)cc1O	98% (active)
CCCCCCCCCCCC(=O)OC(C)C(=O)NCCCC (configuration not stated)	2% (inactive)
CCC(=O)c1cc([N+](=O)[O-])c(Br)s1	100% (active)
OC(Cc1cc(CC(O)(C(F)(F)F)C(F)(F)F)nc(CC(O)(C(F)(F)F)C(F)(F)F)c1)(C(F)(F)F)C(F)(F)F	-9% (inactive)
